Consider 83 molecules from PubChem BioAssay AID1259421 (Broad Institute, 2018).

Values joined by “and” are separate entries in the source; they are usually repeats but may differ in a detail not shown here. Equal entries are not always repeated. About 610 (9.5%) of roughly 6,400 compounds were called active. No stated cut-off is given here; in the data, active means activity change below about -70%; inconclusive means no clear call, values can overlap the other calls; inactive means above that. Shown is part of a subset that was picked to be rich in actives. Where a structure was tested more than once in an assay, its records may differ in their call. Where a SMILES comes first, the peptide text is derived from it.

The nature of this assay: T. gondii ME49Luc in HeLa cells, luciferase assay, 72 h, no IFN-y (AID 1259421). To be noted: stronger effect = lower value, concentration not given here.
With `Cc1c(N2C(=O)[C@@H]3[C@H](O)CCN3C2=O)ccc(C#N)c1Cl`, the activity change, negative = inhibition is 8.89% (inactive).
With `CN1CCC2(c3cccc(O)c3)Cc3nc4ccccc4cc3CC2C1` (stereo not drawn), the activity change, negative = inhibition was -1.33% (inactive).
The result for `CC1=C[C@H]2[C@]3(O)[C@H](C)[C@@H](O)[C@@]4(O)[C@H]([C@@H]3C=C(CO)C[C@]2(O)C1=O)C4(C)C` reads -3.08% (inactive); that for `C[C@]12CC[C@H](O)C[C@H]1CC[C@@H]1[C@@H]2C[C@@H](O)[C@]2(C)[C@@H](C3=CC(=O)OC3)CC[C@]12O`, -93.5% (active).
The result for `COC1=CC(=O)OC(/C=C/c2ccccc2)C1` (stereo not drawn) reads 9.89% (inactive); that for `CC(=O)OC[C@]12CCC(C)=C[C@H]1O[C@@H]1[C@H](O)[C@@H](OC(C)=O)[C@@]2(C)[C@@]12CO2`, -82.7% (active).
Then `C#C[C@]1(O)C=C[C@H]2[C@@H]3CCC4=CC(=O)CC[C@@H]4[C@H]3CC[C@@]21CC`, with -40.4% (inactive).
For the molecule `NC[C@H](CC(=O)O)c1ccc(Cl)cc1`, the activity change, negative = inhibition was 3.97% (inactive).
For `CN1C(=O)CN=C(c2ccccc2)c2cc(Cl)ccc21`, the activity change, negative = inhibition was -6.2% (inactive).
Then `Cc1nnc2ccc(-c3cccc(C(F)(F)F)c3)nn12`, with -56.7% (inactive) and -76.7% (active); and `CN1CC(CNC(=O)OCc2ccccc2)CC2c3cccc4c3c(cn4C)CC21` (stereo not drawn), with 8.87% (inactive) and 8.34% (inactive).
Then `CCCCCOc1c(OC)ccc2cc(C(=O)NCc3ccc4c(c3)OCO4)c(=O)[nH]c12`, with 23.5% (inactive) and -61.7% (inactive).
Then `Cc1ccc2c(c1)C1(CCN(CCc3nc(-c4ccccc4)oc3C)CC1)OC(=O)N2`, with 0.534% (inactive) and -16.6% (inactive); and `C[C@H]1CCC/C=C/[C@@H]2C[C@H](O)C[C@H]2[C@H](O)/C=C/C(=O)O1`, with -94.5% (active); and `Cc1ccc(C[N+](C)(C)C)o1`, with 0.893% (inactive) and 9.89% (inactive).
Turning to `CN1C2C[C@H](OC(=O)[C@H](CO)c3ccccc3)C[C@@H]1[C@@H](O)C2`, the activity change, negative = inhibition was 6.31% (inactive).
`CC(=O)OC1CC[C@@]2(C)C(CCC3C2CC[C@]2(C)C(C4=CC(=O)OC4)C(OC(C)=O)CC32O)C1` (stereo partly drawn): the activity change, negative = inhibition was -91.6% (active).
Then `CC1(C)CC[C@]2(C(=O)O)CC[C@]3(C)[C@H](C(=O)C=C4[C@@]5(C)C=C(C#N)C(=O)C(C)(C)[C@@H]5CC[C@]43C)[C@@H]2C1`, with -98.8% (active); and `CCC(=O)O[C@H]1CCC2C3CCC4=CC(=O)CC[C@]4(C)C3CC[C@@]21C` (stereo partly drawn), with -76.8% (active) and -88.9% (active).
`FC(F)(F)c1cccc(C2=CCN(CCc3ccc4ccccc4c3)CC2)c1`: the activity change, negative = inhibition was 10.1% (inactive) and 11.9% (inactive).
With `CCc1cccc(CC)c1NC1=NCCN1`, the activity change, negative = inhibition was 5.66% (inactive).
As for `NCCc1cccc(O)c1`, the activity change, negative = inhibition was -9.36% (inactive).
The result for `CC(C)[C@@]1(NC(=O)[C@@H]2CC3c4cccc5[nH]cc(c45)C[C@H]3N(C)C2)O[C@@]2(O)[C@@H]3CCCN3C(=O)[C@H](Cc3ccccc3)N2C1=O` (stereo partly drawn) reads -13.7% (inactive); that for `CN1CCc2cc3c(cc2C1[C@@H]1OC(=O)c2c1ccc1c2OCO1)OCO3` (stereo partly drawn), 8.11% (inactive); that for `O=C(O)C(=O)CBr`, -21.8% (inactive).
The result for `C[C@@H]1CC[C@@]2(OC1)O[C@H]1C[C@H]3[C@@H]4CC=C5C[C@H](O[C@@H]6O[C@@H](CO)[C@@H](O[C@@H]7O[C@@H](C)[C@H](O)[C@@H](O)[C@@H]7O)[C@H](O)[C@H]6O[C@@H]6O[C@@H](C)[C@H](O)[C@@H](O)[C@H]6O)CC[C@]5(C)[C@@H]4CC[C@]3(C)[C@@H]1[C@H]2C` reads -18.3% (inactive); that for `CCN1CCN(C(=O)Cc2ccc(Nc3ncc(F)c(Nc4ccc(C(=O)Nc5ccccc5Cl)cc4)n3)cc2)CC1`, -83.3% (active).
In the case of `C=C1CCC2(O)C3Cc4ccc(O)c5c4C2(CCN3CC2CC2)C1O5` (stereo not drawn), the activity change, negative = inhibition is 12.3% (inactive).
Take `C[C@]12CCC3C(CC[C@H]4CC(=O)CC[C@]34C)C1CCC2=O` (stereo partly drawn): the activity change, negative = inhibition was 1.73% (inactive).
The result for `CCCC(C)(COC(N)=O)COC(N)=O` reads 8.01% (inactive).
The result for `Cc1o[nH]c(=O)c1C[C@H](N)C(=O)O` reads 13.1% (inactive); that for `COC(=O)NC(=S)Nc1ccccc1NC(=S)NC(=O)OC`, 8.42% (inactive) and 11.6% (inactive).
With `CCNC(=O)C1OC(n2cnc3c(N)ncnc32)C(O)C1O` (stereo not drawn), the activity change, negative = inhibition was 1.34% (inactive).
Then `O=C(CCCN1CCC2(CC1)C(=O)N(Cc1cccc(F)c1)CN2c1ccccc1)c1ccc(F)cc1`, with 10% (inactive) and -81.6% (active); and `O=C1NC(=O)c2c1c1c3ccccc3[nH]c1c1[nH]c3ccccc3c21`, with -28.7% (inactive) and -11.9% (inactive).
For the molecule `CCC1C(C)=NN=C(c2ccc(OC)c(OC)c2)c2cc(OC)c(OC)cc21` (stereo not drawn), the activity change, negative = inhibition is 6.78% (inactive).
The result for `C=CCN1CCC23c4c5ccc(O)c4OC2C(=O)CCC3(O)C1C5` (stereo not drawn) reads -2.6% (inactive); that for `C[C@]12CCC3[C@@H](CC[C@@H]4C[C@H](O)CC[C@]34C)[C@@H]1CCC2=O` (stereo partly drawn), 8.25% (inactive); that for `c1cncc(C2CCCCN2)c1` (stereo not drawn), 9.05% (inactive) and -25.4% (inactive).
As for `c1ccc(CC(c2ccccc2)N2CCCCC2)cc1` (stereo not drawn), the activity change, negative = inhibition is 9.17% (inactive) and 15.7% (inactive).
Regarding `CCCCCCCCCOc1ccc2[nH]cc(CCN)c2c1`, the activity change, negative = inhibition was 7.94% (inactive).
For `N[C@]1(C(=O)O)CC[C@@H](C(=O)O)C1` (racemic), the activity change, negative = inhibition was 3.76% (inactive).
Take `CC1(C)C2C[C@@H](O)[C@]3(C)C(CC[C@@]4(C)[C@H](c5ccoc5)OC(=O)[C@H]5O[C@]543)[C@@]2(C)[C@@H](O)C[C@H]1O` (stereo partly drawn): the activity change, negative = inhibition was 4.33% (inactive).
The result for `C[C@]12CC[C@H](O)C[C@H]1CC[C@@H]1[C@@H]2CC[C@]2(C)[C@@H](c3ccc(=O)oc3)C[C@H]3OC132` (stereo partly drawn) reads -78.4% (active); that for `CCCCCCN1CCN(c2cccc(Cl)c2)CC1`, 9.58% (inactive); that for `COC(=O)/C=C/C(=O)N[C@@H]1CC[C@@]2(O)[C@H]3Cc4ccc(O)c5c4[C@@]2(CCN3CC2CC2)[C@H]1O5`, 16.5% (inactive).
In the case of `N[C@H](CO)Cc1ccccc1`, the activity change, negative = inhibition was 1.26% (inactive).
The result for `COc1ccc2c(c1OC)CN1CCc3cc4c(cc3C1C2)OCO4` (stereo not drawn) reads 15.2% (inactive); that for `CC(=O)C1CCC2C3CCC4C[C@H](O)CCC4(C)C3C[C@H](O)C12C` (stereo partly drawn), 3.84% (inactive).
Then `CCCCCCCCCCCCCC(=O)O[C@@H]1[C@@H](C)[C@@]2(O)[C@@H](C=C(CO)C[C@]3(O)C(=O)C(C)=C[C@@H]23)[C@@H]2C(C)(C)[C@]12OC(C)=O`, with -85.6% (active) and -84.7% (active); and `CCOC(=O)c1ncn2c1C1CCCN1C(=O)c1cc(OC)ccc1-2` (stereo not drawn), with 4.31% (inactive); and `C[C@@]1(CO)[C@H](O)CC[C@@]2(C)[C@H]1CC[C@H]1C[C@@H]3C[C@@]12CC[C@]3(O)CO`, with -87.7% (active).
As for `C#CCN1C(C)=C(C(=O)CCO)C(c2cccc(-n3oo3)c2)C(C(=O)OC)=C1C` (stereo not drawn), the activity change, negative = inhibition is 11.7% (inactive).
Then `C[CH2][Hg][S]c1ccccc1C(=O)O`, with -88.9% (active) and -92.1% (active); and `Clc1cccc(SC2CCNCC2)n1`, with 18.6% (inactive).
The result for `O=C1CCC2(O)C3Cc4ccc(O)c5c4C2(CCN3CC2CC2)C1O5` (stereo not drawn) reads 10.3% (inactive); that for `O=C(O)c1ccccn1.O=C(O)c1ccccn1.O=C(O)c1ccccn1.[Cr]`, 10.5% (inactive).
The result for `NC1CCN(c2cccnc2)C1` (stereo not drawn) reads 10.7% (inactive).
`C[C@@H]1O[C@@H](O[C@@H]2C=C3CCC4C(CC[C@]5(C)[C@@H](c6ccc(=O)oc6)CC[C@]45O)[C@@]3(C)CC2)C(O)C(O)[C@H]1O` (stereo partly drawn): the activity change, negative = inhibition was -85.7% (active).
Consider `Oc1cc(Cl)ccc1Oc1ccc(Cl)cc1Cl`, for which the activity change, negative = inhibition is -80.6% (active) and -88.3% (active).
The result for `Cc1nccc2c1[nH]c1ccccc12` reads 1.21% (inactive).
As for `CCC(CO)NC(=O)C1C=C2c3cccc4c3c(cn4C)CC2N(C)C1` (stereo not drawn), the activity change, negative = inhibition was 0.967% (inactive).
Then `CC(C)(C)NCC(O)c1ccc(O)cc1Cl` (stereo not drawn), with -2.47% (inactive); and `Oc1ccc2c3c1OC1c4c(c5ccccc5n4Cc4ccccc4)CC4(O)C(C2)N(CC2CC2)CCC314` (stereo not drawn), with -1.02% (inactive).
The result for `CN1C[C@@H](NS(=O)(=O)N(C)C)C[C@@H]2c3cccc4c3c(cn4C)C[C@H]21` reads 14.9% (inactive); that for `c1ccc2sc(C3(N4CCCC4)CCCCC3)cc2c1`, 3.78% (inactive); that for `N[C@@H](Cc1ccc(O)cc1)C(=O)NCC(=O)NCC(=O)O` (H-Tyr-Gly-Gly-OH), -5.06% (inactive).
For `CC(=O)OCC(=O)[C@H]1CC[C@H]2[C@@H]3CC[C@H]4C[C@H](O)CC[C@]4(C)[C@H]3C(=O)C[C@]12C`, the activity change, negative = inhibition is -8.47% (inactive).
Regarding `c1cc2c(c(N3CCNCC3)c1)OCCO2`, the activity change, negative = inhibition was -0.0388% (inactive).
In the case of `Cc1c(C(=O)c2cccc3ccccc23)c2cccc3c2n1[C@H](CN1CCOCC1)CO3`, the activity change, negative = inhibition was -89.2% (active).
As to `CC(=O)O[C@H]1C[C@H](O[C@H]2[C@@H](O)C[C@H](O[C@H]3[C@@H](O)C[C@H](O[C@H]4CC[C@@]5(C)C(CCC6C5C[C@@H](O)[C@]5(C)[C@@H](C7=CC(=O)OC7)CC[C@]65O)C4)O[C@@H]3C)O[C@@H]2C)O[C@H](C)[C@H]1O[C@@H]1O[C@H](CO)[C@@H](O)[C@H](O)[C@H]1O` (stereo partly drawn), the activity change, negative = inhibition is -75.3% (active) and -89.3% (active).
For the molecule `CN1C(=O)[C@@H](NC(=O)c2cc3ccccc3[nH]2)N=C(c2ccccc2)c2ccccc21`, the activity change, negative = inhibition was -59.5% (inactive).
Then `Oc1ccc2c3c1O[C@H]1c4oc5ccccc5c4C[C@@]4(O)C(C2)N(CC2CC2)CC[C@]314`, with -2.8% (inactive).
Then `COC(=O)CN1CN(c2ccccc2)C2(CCN(Cc3ccc4ccccc4c3)CC2)C1=O`, with 13.3% (inactive); and `CC(C)C[C@H](NC(=O)[C@H](Cc1ccccc1)NC(=O)CNC(=O)[C@H](C)NC(=O)[C@@H](N)Cc1ccc(O)cc1)C(=O)O`, with 15.2% (inactive); and `C/C=C(\C)C(=O)N[C@@H](c1ccccc1)[C@@H](O)C(=O)O[C@H]1C[C@@]2(O)[C@@H](OC(=O)c3ccccc3)[C@@H]3[C@]4(OC(C)=O)CO[C@@H]4C[C@H](O)[C@@]3(C)C(=O)[C@H](OC(C)=O)C(=C1C)C2(C)C`, with -82.1% (active).
`CN1C(=O)N(C)C2C1N(C)C(=O)N2C` (stereo not drawn): the activity change, negative = inhibition was 5.58% (inactive).
Then `Cc1cc(OC(=O)N2CCCCC2)c(C(C)C)cc1[N+](C)(C)C`, with -5.32% (inactive); and `CS(=O)(=O)Nc1ccc(Cc2noc(-c3ccc4[nH]cc(CCN)c4c3)n2)cc1`, with 0.294% (inactive).
Regarding `C[C@]12CC[C@H]3[C@@H](CC[C@]4(O)C[C@@H](O)CC[C@]34C=O)[C@@]1(O)CC[C@@H]2C1=CC(=O)OC1`, the activity change, negative = inhibition was -91% (active).
Then `C[C@]12CC[C@H]3[C@@H](CCC4=CC(=O)CC[C@@]43C)[C@@H]1CC[C@H]2O`, with 8.39% (inactive).
Then `C/C(=C/C=C/[C@@H](C)C(=O)O)[C@H]1CN[C@H](C(=O)O)[C@H]1CC(=O)O`, with 4.56% (inactive); and `C[C@]12CC[C@@H](O)C[C@@H]1CC[C@@H]1[C@@H]2CC[C@]2(C)[C@@H](C(=O)CO)CC[C@@H]12`, with 8.82% (inactive).
